The values below come from PubChem BioAssay.

The nature of experiment [1]: viability loss in pontine glioma line – cell-based, SU-DIPG-XVII, MIPE5.0, CellTiter-Glo, qHTS, dose response (AID 1347060).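 For AC50: cells exposed to compound for 48 hours before viability readout.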 The following applies: CellTiter-Glo ATP luminescence. For orientation: In ATP-based viability assays light output follows the ATP content of the culture.
A short description of experiment [2]: viability loss in pontine glioma line – cell-based, SU-DIPG-XIII, MIPE5.0, CellTiter-Glo, qHTS, dose response (AID 1347064; cut-off not given, nearly all actives have AC50 up to about 23 µM;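 for AC50: cells exposed to compound for 48 hours before the viability read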). Conditions: CellTiter-Glo ATP luminescence.
Experiment [3] is described as follows: JHH-DIPG-1 glioma cell viability, MIPE5.0 library, CellTiter-Glo luminescence, qHTS (AID 1347067).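 Note: cells exposed to compound for 48 hours before readout.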 Conditions: JHH-DIPG-1 glioma viability, CellTiter-Glo ATP luminescence.
Experiment [4] can be described thus: growth inhibition, single agent or in combination, cell-based, chromothripsis tumors, cisplatin or BGB combos (AID 1671449; in the data active = inhibition above about 80%;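 note: cells exposed for 96 hours; 0% = vehicle DMSO and 100% = killing by high DMSO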). The following applies: LFS_MB_P medulloblastoma cells.
Experiment [5] in a line: growth inhibition, single agent and combos, cell-based, chromothripsis tumors, cisplatin or BGB combos (AID 1671450; in the data active = inhibition above about 80%;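 note: cells exposed to compound for four days; 0% = vehicle DMSO and 100% = cell killing by high DMSO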). The following applies: HDN33 neuroblastoma cells, stronger effect = higher value.
Experiment [6] can be described thus: growth inhibition, single agents and combos, ICB984, cell-based, cisplatin or BGB combos, synergistic combos for chromothripsis tumors (AID 1671451; call rule not given here;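 note: cells exposed for 96 hours before readout; 0% = vehicle DMSO and 100% = killing by high DMSO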). Conditions: ICB984 medulloblastoma cells, drug combinations, stronger effect = higher value.
Experiment [7] is described as follows: growth inhibition, single agents and combos, LFS_MB_1R, cell-based, cisplatin or BGB combos, synergistic combos for chromothripsis tumors (AID 1671452; in the data active = inhibition above about 80%;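 note: cells exposed for 96 hours before readout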). Conditions: LFS_MB_1R medulloblastoma cells, stronger effect = higher value.
Experiment [8] is described as follows: growth inhibition, single agents and combos, HTB85, cell-based, BGB or cisplatin IC20 combos, synergistic combos for chromothripsis tumors (AID 1671453; in the data active = inhibition above about 80%;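 note: cells exposed for 96 hours before readout; 0% = vehicle DMSO and 100% = high DMSO killing control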). Conditions: HTB85 osteosarcoma cells, drug combinations, stronger effect = higher value.
A short description of experiment [9]: growth inhibition, single agents and combos, CRL2098, cell-based, BGB or cisplatin IC20 combos, synergistic combos for chromothripsis tumors (AID 1671454; in the data active = inhibition above about 80%;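 note: cells exposed for 96 h before readout; 0% = vehicle DMSO and 100% = killing by high DMSO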). The following applies: CRL2098 osteosarcoma cells, drug combinations, stronger effect = higher value.
Experiment [10] can be described thus: growth inhibition, single agents and combos, HD-MB03, cell-based, BGB or cisplatin IC20 combos, synergistic combos for chromothripsis tumors (AID 1671455; in the data active = inhibition above about 83%;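 note: 0% = vehicle DMSO and 100% = high DMSO as cytotoxic control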). The following applies: HD-MB03 medulloblastoma cells, stronger effect = higher value.
Experiment [11] is described as follows: growth inhibition, single agents and combos, UWB1.289, cell-based, BGB or cisplatin combos, synergistic combos for chromothripsis tumors (AID 1671456; in the data active = inhibition above about 80%;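 note: cells exposed to compound for four days; 0% = vehicle DMSO and 100% = killing by high DMSO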). Conditions: UWB1.289 ovarian carcinoma cells, stronger effect = higher value.
Experiment [12] in a line: growth inhibition, single agents and combos, LFS_MB_2R, cell-based, cisplatin combos, synergistic combos for chromothripsis tumors (AID 1671457; in the data active = inhibition above about 80%;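 note: cells exposed to compound for four days before readout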). The following applies: LFS_MB_2R medulloblastoma cells, stronger effect = higher value.
Experiment [13] is described as follows: growth inhibition, MDA-MB-436, cell-based, BGB or cisplatin combos, synergistic combos for chromothripsis tumors (AID 1671458; call rule not given here;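 note: cells exposed for 96 hours; 0% = vehicle DMSO and 100% = killing by high DMSO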). Conditions: MDA-MB-436 breast carcinoma growth inhibition, drug combinations, stronger effect = higher value.
Experiment [14] in a line: UWB1.289_BRCA1 ovarian cancer growth, cell-based, BGB or cisplatin combinations (AID 1671459; in the data active = inhibition above about 80%). Conditions: UWB1.289 BRCA1 ovarian carcinoma, drug combinations, stronger effect = higher value.
The nature of experiment [15]: drug combination toxicity in non-malignant astrocytes – cell-based, BGB or cisplatin IC20 combos, cytotoxicity control for chromothriptic childhood tumor combination screen (AID 1671460; in the data active = inhibition above about 80%;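 note: cells exposed to compounds for 96 hours before viability readout; 0% = vehicle and 100% = killing control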). The following applies: Human astrocytes, viability inhibition, drug combinations, at 0.5 µM, stronger effect = higher value.
The nature of experiment [16]: BT084 cell growth, single and combined drugs, ICGC_MB145, cisplatin and BGB IC40 combos (AID 1671461; in the data active = inhibition above about 80%;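 note: cells exposed to drugs for 96 hours; 0% = vehicle DMSO and 100% = high DMSO full killing control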). Conditions: BT084 medulloblastoma cells, drug combinations, stronger effect = higher value.
A short description of experiment [17]: RCMB18 cell growth, single agent and combined, cisplatin and BGB IC40 combos (AID 1671462; in the data active = inhibition above about 80%;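 note: cells exposed to compound for four days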). Conditions: RCMB18 medulloblastoma cells, stronger effect = higher value.
The nature of experiment [18]: CRL1545 cell growth, single agent and combined, cisplatin and BGB IC20 combos (AID 1671464; in the data active = inhibition above about 80%;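 note: cells exposed to compound for 96 hours before readout; 0% = vehicle DMSO and 100% = high DMSO killing control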). The following applies: CRL1545 osteosarcoma cells, stronger effect = higher value.
Experiment [19] is described as follows: growth inhibition of DIPG cells – cell-based, MIPE5.0 library, qHTS (AID 1347068; cut-off not given, nearly all actives have IC50 up to about 30 µM). Conditions: SU-DIPG-XXV viability.
Experiment [20] in a line: viability loss in pontine glioma line – cell-based, SU-DIPG-XXV, MIPE5.0, CellTiter-Glo, qHTS, dose response (AID 1347065).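 Note: cells exposed to compound for 48 hours before ATP readout.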 Conditions: CellTiter-Glo ATP luminescence.
[21] abbreviates: measured here: combination with BGB IC40, at 0.05 µM.
[22] abbreviates: measured here: with BGB IC20 combination, at 0.5 µM.
Where [23] appears, read: measured here: with cisplatin IC20 combination, at 0.5 µM.
The mark [24] stands for this setting: measured here: combination with cisplatin, at 0.5 µM.
Setting [25] is: measured here: combination with cisplatin, at 5 µM.

Results filed as inconclusive are left out. Calls of active or inactive are those of the source. Unless noted, no cut-off is given here; in the data, nearly all actives have AC50 up to about 26 µM.

As to `O=C(CCCCCCNC(=O)c1cnc(N(c2ccccc2)c2ccccc2Cl)nc1)NO`, the AC50 in [1] was 8.33 µM (active); in [2], 3.72 µM (active); in experiment [3], 7.42 µM (active). Moreover, the inhibition in experiment [4] (at 0.5 µM, stronger effect = higher value) is -18.4% (inactive); in experiment [4] (measured here: combination with BGB IC20, at 0.005 µM) it was -0.623%; in experiment [4] (measured here: combination with BGB IC40, at 0.005 µM), -22.7%; in experiment [4] (setting [21]) it was -0.542%; in experiment [4] (measured here: combination with cisplatin, at 0.5 µM, stronger effect = higher value) it was -15.1%; in [4] (measured here: combination with cisplatin, at 5 µM, stronger effect = higher value) it was 99.5%. For the same molecule, the inhibition in [5] (BGB combo, at 5 µM) is 50.4%; in experiment [5] (at 0.5 µM) it was 18.7% (inactive); in [5] (cisplatin combo, at 5 µM) it was 56.8%; in experiment [5] (setting [22]), 15.8%; in experiment [5] (setting [23]) it was 22.8%; in experiment [5] (single agent, at 5 µM) it was 62.1%. The inhibition in experiment [6] (BGB IC20 combo, at 0.005 µM) is 12.6%; in experiment [6] (BGB IC40 combo, at 0.005 µM), -39.2%; in [6] (BGB IC40 combo, at 0.05 µM), 39.9%; in experiment [6] (at 0.5 µM), -20.1% (inactive); in [6] (cisplatin combo, at 0.05 µM), 37.5%; in experiment [6] (cisplatin combo, at 0.5 µM) it was -17.2%. For the same molecule, the inhibition in experiment [6] (cisplatin combo, at 5 µM) was -24.9%; in experiment [6] (measured here: 5 uM single agent, at 5 µM) it was -20.1%; in [7] (at 0.5 µM), -5.6% (inactive); in experiment [7] (setting [21]), -9.58%; in [7] (setting [24]), -15.4%; in experiment [7] (setting [25]) it was 66.7%. The inhibition in [8] (at 0.5 µM) is -4.65% (inactive); in experiment [8] (measured here: with BGB IC20, at 0.5 µM), -17.2%; in experiment [8] (measured here: with BGB IC20, at 5 µM) it was 33.1%; in [8] (measured here: with cisplatin IC20, at 0.5 µM), -7.92%; in experiment [8] (measured here: with cisplatin IC20, at 5 µM), 47.7%; in experiment [8] (single agent, at 5 µM), 54%. Besides, the inhibition in experiment [9] (at 0.5 µM) was -36.3% (inactive); in experiment [9] (measured here: combination with BGB at IC20, at 0.5 µM) it was -46.5%; in experiment [9] (measured here: combination with cisplatin at IC20, at 0.5 µM) it was -0.706%; in experiment [10] (at 0.5 µM), 7.2% (inactive); in [10] (measured here: combo with BGB at IC20, at 0.5 µM) it was -0.477%; in experiment [10] (measured here: combo with cisplatin at IC20, at 0.5 µM), 8.58%. For the same molecule, the inhibition in experiment [11] (at 0.5 µM) is 8.33% (inactive); in experiment [11] (measured here: inhibition with BGB combination, at 0.05 µM), -28.3%; in [11] (measured here: inhibition with cisplatin combination, at 0.05 µM), -17.7%; in experiment [12] (at 0.5 µM), -16.9% (inactive); in experiment [12] (setting [24]), -6.73%; in [12] (setting [25]) it was 81%. Further, the inhibition was -11.7% (inactive) in experiment [13] (at 0.5 µM); -16.5% in experiment [13] (measured here: BGB combination, at 0.5 µM); 16.3% in [13] (measured here: BGB combination, at 5 µM); -18% in [13] (measured here: cisplatin combination, at 0.5 µM); 30.9% in experiment [13] (measured here: cisplatin combination, at 5 µM); 70.5% in experiment [14] (BGB combination, concentration series, at 5 µM). Also, the inhibition in experiment [14] (at 0.5 µM) is 15.1% (inactive); in experiment [14] (cisplatin combination, concentration series, at 5 µM), 83%; in experiment [15], 10.7% (inactive); in experiment [15] (measured here: combo with BGB IC20) it was 11.7%; in [15] (measured here: combo with cisplatin IC20) it was 14%; in [16] (at 0.5 µM), 2.48% (inactive). Moreover, the inhibition in experiment [16] (cisplatin combination, at 0.5 µM) was 7.21%; in [16] (cisplatin combination, at 5 µM), 78.9%; in experiment [16] (measured here: BGB IC40 combination 0.05 uM, at 0.05 µM) it was -0.825%; in experiment [16] (single agent, at 5 µM), 65%; in [17] (at 0.5 µM) it was -4.94% (inactive); in experiment [17] (cisplatin combo, at 5 µM), 64.2%. In addition, the inhibition is -4.49% in experiment [17] (measured here: BGB IC40 combination, at 0.05 µM); 5.58% in experiment [17] (setting [24]); 31.8% in [17] (single agent, at 5 µM); 32.3% (inactive) in experiment [18] (at 0.5 µM); 16.7% in [18] (setting [22]); 40.1% in experiment [18] (setting [23]). Besides, the inhibition in experiment [18] (single agent, at 0.05 µM) is -5.85%; in [18] (single agent, at 5 µM), 88.6%.
In the case of `Cc1ccc(C2=Nc3ccc(Cl)cc3OC2)cc1`, the result in experiment [1], in experiment [2] and in [19] was inactive.
Take `CN[C@@H](C)C(=O)N[C@@H]1C(=O)N(Cc2c(C)ccc3ccccc23)c2ccc(C#N)cc2N(C(C)=O)[C@H]1C`: the outcome in experiment [1], in experiment [2], in [3] and in [19] was inactive.
On to `CC(C)=CCC[C@](C)(O[C@@H]1O[C@H](CO[C@@H]2O[C@H](CO)[C@@H](O)[C@H](O)[C@H]2O)[C@@H](O)[C@H](O)[C@H]1O)[C@H]1CC[C@]2(C)[C@@H]1[C@H](O)C[C@@H]1[C@@]3(C)CC[C@H](O[C@@H]4O[C@H](CO)[C@@H](O)[C@H](O)[C@H]4O[C@@H]4O[C@H](CO)[C@@H](O)[C@H](O)[C@H]4O)C(C)(C)[C@@H]3CC[C@]12C`, for which the call in experiment [1], in experiment [2], in [3] and in experiment [19] was inactive.
In the case of `COc1cccc(-c2c(C)n(Cc3c(F)cccc3C(F)(F)F)c(=O)n(C[C@H](NCCCC(=O)O)c3ccccc3)c2=O)c1F`, the molecule was classed as inactive in [1], in experiment [20], in [3] and in [19].
As to `COc1ccc2[nH]c(C(=O)N3CCC(CC(C)(C)O)CC3)cc2c1`, the call in experiment [1], in [20] and in experiment [3] was inactive.

A word on the AC50: it is the concentration at which the activity in the assay is half-maximal. In general, inhibition refers to the change of the read-out against control, counted positive when it falls.
